# From PubChem BioAssay AID1508602 (The Scripps Research Institute Molecular Screening Center, 2020)
# Among all 650,000 compounds or so, about 6,800 (1%) were called active. This is one part of a sample in which actives are shown more often than they occur. A number with no mark means an inactive call. No stated cut-off is given here; in the data, active means activation above about 4.9%; inactive means the rest.
# Biological target: G-protein coupled receptor 151 (Homo sapiens) (UniProt Q8TDV0)
# Assay: activators of human GPR151, primary screen, cell-based, PathHunter beta-arrestin, luminescence (AID 1508602);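 further: 0% = median of compound wells and 100% = cells with positive control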
# Settings: PathHunter beta-arrestin GPR151 cells, at 11.2 µM, hits give high values
# Sequence of G-protein coupled receptor 151 (Homo sapiens) (Q8TDV0 whole entry, looked up): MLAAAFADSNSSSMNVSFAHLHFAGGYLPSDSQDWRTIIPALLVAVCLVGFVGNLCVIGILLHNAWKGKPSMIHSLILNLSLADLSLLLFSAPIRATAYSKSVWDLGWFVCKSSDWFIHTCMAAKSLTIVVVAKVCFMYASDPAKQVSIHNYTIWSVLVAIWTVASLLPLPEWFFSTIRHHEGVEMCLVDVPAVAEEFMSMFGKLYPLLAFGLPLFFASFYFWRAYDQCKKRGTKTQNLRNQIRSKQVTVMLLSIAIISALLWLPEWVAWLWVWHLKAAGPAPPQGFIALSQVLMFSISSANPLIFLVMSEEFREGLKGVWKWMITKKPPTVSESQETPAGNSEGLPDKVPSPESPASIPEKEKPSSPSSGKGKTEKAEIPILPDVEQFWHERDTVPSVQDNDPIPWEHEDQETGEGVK
row,Structure (SMILES),activation
1,CC(C)CC(=O)NC(=S)Nc1ccc(F)cc1F,2.41%
2,COc1cccc(NC(=O)c2sc3ncn(CC(=O)Nc4ccccc4OC)c(=O)c3c2C)c1,0.463%
3,O=C(Cc1ccccc1)NCc1nnc2n1CCN(Cc1ccc(F)cc1)CC2,-0.584%
4,COC(=O)c1cc(CNC(=O)c2cc3ncccn3n2)cc(NC(=O)Cc2ccsc2)c1,-0.0871%
5,CCOC(=O)c1c(NC(=O)C(C)Sc2nnc(CNC(=O)COc3ccccc3)n2-c2cccc(Cl)c2)sc2c1CCC2 (stereo not given),-0.72%
6,CSc1ccc2nc(NC(=O)c3ccccc3Cl)sc2c1,-0.347%
7,Cn1ncc2c(Nc3cccc(S(=O)(=O)Nc4cccc(C(F)(F)F)c4)c3)ncnc21,-0.0154%
8,COP(=O)(OC)C(OC(=O)NC(=O)C(Cl)(Cl)Cl)c1ccccc1 (stereo not given),0.583%
9,O=C(NCCOc1ccccc1)c1cnc(N2CCCC2CO)s1 (stereo not given),-3.77%
10,Cc1ccc(C(C)C)c(OCCN2CCNCC2)c1,0.889%
11,COc1cccc(C=O)c1OC(=O)c1ccc(Cl)c([N+](=O)[O-])c1,1.65%
12,COC(=O)c1cccc(-n2nnnc2SCC(=O)Nc2nc(C(C)(C)C)cs2)c1,-0.122%
13,NC(=O)NC(=O)COC(=O)/C=C/c1ccccc1Cl,1.72%
14,CCOC(=O)c1ccc(NC(=O)c2ncn(-c3ccccc3)n2)cc1,5.91% (active)
15,COCCN(C)Cc1ccc(OCC(O)CN(C)Cc2ccccc2)cc1 (stereo not given),2.19%
16,CCN(CC)c1ccc(CN2C[C@@H](NCc3ccc4ccccc4c3)C[C@H]2C(=O)NC)cc1,0.619%
17,Cc1cccn2c(=O)c3cc(C(=O)NC4CCCCC4)c(=N)n(C4CCCCC4)c3nc12,5.92% (active)
18,CCOc1ccc(C(=O)Nc2ccc3c4c(cccc24)CC3)cc1,0.563%
19,O=C(Cn1c(=O)n(Cc2ccc3c(c2)OCO3)c(=O)c2cccnc21)Nc1ccc(F)cc1,-0.979%
20,Cc1ccccc1-n1c(C)cn2c3c(=O)n(CC(N)=O)c(=O)n(C)c3nc12,0.26%

row,Structure (SMILES),activation
1,O=C(Cc1ccc(Cl)cc1)NCc1nnnn1C1CCCCC1,-1.64%
2,O=C(CN(CC1CCCO1)C(=O)CNS(=O)(=O)c1ccccc1)NC1CCCCC1 (stereo not given),0.636%
3,Cc1ccc(C)c(OCCOCCNCCN)c1C,0.982%
4,O=C(Nc1ccccc1)c1cnc(NCCN2CCOCC2)s1,-2.52%
5,Cc1cccc(C(=O)OCC(=O)NC(=O)NCc2ccccc2)c1C,0.774%
6,COc1cc(NC(=O)CSc2ncccc2-c2nc3ccccc3[nH]2)cc(OC)c1,-2.5%
7,O=C(Nc1cc(Oc2cccnc2)cc([N+](=O)[O-])c1)c1cc2nc(-c3ccc(F)cc3)cc(C(F)(F)F)n2n1,0.0201%
8,CC1CCN(C(=O)C2CCCN2c2nnc(N3CCCC3=O)s2)CC1 (stereo not given),0.834%
9,CCn1c(NCc2ccccc2OC)nc2ccccc21,-0.109%
10,CCc1ccc(S(=O)(=O)NCc2csc(-c3ccccc3)n2)cc1,-1.08%
11,CCOC1=C/C(=C/c2c(N)n3nc(N4CCCC4)sc3nc2=O)C=CC1=O,-1.93%
12,O=c1c2c([nH]c(=S)n1Cc1ccco1)-c1ccccc1CC21CCCCC1,-0.102%
13,COc1ccc(OC)c(CNC(=O)c2cc3c(C)nc4ccccc4c3o2)c1,0.296%
14,Cc1ccc(N2C(=O)CC(N3CCN(Cc4ccc(Cl)cc4)CC3)C2=O)cc1Cl (stereo not given),5.11% (active)
15,CCCCOc1ccc(OC(=O)c2ccc(-c3ccc(CC)cn3)cc2)cc1,0.589%
16,Cc1ccc(S(=O)(=O)NCc2csc(-c3ccccc3)n2)cc1,4.76%
17,CCOC(=O)c1c(NC(=O)Nc2cccc(Cl)c2)sc2c1CCCC2,0.0535%
18,Oc1oc(-c2cccc3ccccc23)nc1C=Nc1ccc2ccccc2c1,-1.09%
19,Cc1nc(-c2cccc(NC(=O)C3CC(=O)c4ccccc43)c2)cs1 (stereo not given),7.17% (active)
20,CCOC(=O)Nc1c(C(=O)OC)[nH]c2ccc(C)cc12,-1.5%

row,Structure (SMILES),activation
1,COCCNC(=O)c1cc2c(=O)n3ccccc3nc2n(CCc2ccccc2)c1=N,4.99% (active)
2,NC(=O)CN(c1ccccc1)S(=O)(=O)c1ccccc1[N+](=O)[O-],0.204%
3,CCN(CC)C(=O)C1CCCN(c2ncc(C)c(NCc3cccc(C(F)(F)F)c3)n2)C1 (stereo not given),5.92% (active)
4,O=C(Cn1nnc(-c2ccccc2)n1)N/N=C/c1c(O)ccc2ccccc12,1.41%
5,CC(=O)c1c(C)[nH]c(C(=O)Nc2cc(S(=O)(=O)N(C)C)ccc2C)c1C,0.871%
6,CCOc1ccc(C2C(C(=O)Nc3ccc(C)c(F)c3)c3ccccc3C(=O)N2CCN2CCOCC2)cc1 (stereo not given),-1.65%
7,COc1ccc(NC(=O)/C(C#N)=C/c2ccccc2[N+](=O)[O-])cc1,0.536%
8,COc1ccc(C(=O)Nc2ccc(S(=O)(=O)NC(C)C)cc2)cc1,5.49% (active)
9,COc1ccc(CON2C(=O)c3ccccc3C2=O)cc1Cl,-1.06%
10,Cc1ccc(N2C(=O)NC(NC(=O)c3cccs3)(C(F)(F)F)C2=O)cc1 (stereo not given),1.1%
11,Cc1ccc(S(=O)(=O)Cn2nnnc2CN2CCN(c3ccccc3F)CC2)cc1,8.05% (active)
12,O=C(c1ccccc1)N1CCCCC(Sc2ncnc3sc4c(c23)CCCC4)C1=O (stereo not given),5.26% (active)
13,CC1CN(c2ncnc3c2c(-c2ccccc2)cn3-c2cccc(C(F)(F)F)c2)CC(C)O1 (stereo not given),-1.46%
14,CC(C)n1c(=O)[nH]c2c(C(N)=O)nc(-c3ccc(-c4ccccc4)cc3)nc21,5.61% (active)
15,COc1ccc(Cl)cc1/C=N/NC(=O)CNc1ccc(C)cc1,0.958%
16,CCOC(=O)Cc1coc(NC(=O)c2ccc(Cl)cc2)n1,5.28% (active)
17,COc1cc(/C=C/C(=O)O)ccc1OCc1ccccc1F,-0.0946%
18,CCc1cccc(OCC(=O)Nc2ccc3c(c2)OCCO3)c1,-1.18%
19,CCCCCC(=O)N/N=C(/C)c1ccc(O)cc1O,7.91% (active)
20,Nc1ccc(C(=O)Nc2nc3ccc(C(=O)N4CCCCC4)cc3s2)cc1,-0.249%
